For assay [1], the target named is Albumin (Bos taurus) (UniProt P02769). Briefly: compounds binding labelled BSA control protein – biochemical, small-molecule microarray, Alexa647 label, 635/667 nm fluorescence, artefact control for SMM control protein annotation, profiling panel (AID 1118).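 Note: score merges 667 nm emission intensity and signal-to-noise per printed compound spot.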 Conditions: BSA-A647 binding, fluorescence 635 nm, higher = more signal.
Assay [2] is described as follows: probe aXIP binding to arrayed compounds – biochemical, NeuroSMM set, 635/667 nm fluorescence, primary screen (AID 1119).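 Note: probe is the protein aXip251-270 applied at 1 µg/mL to compound-printed slides; binding of probe to printed compounds measured as 667 nm fluorescence plus signal to noise.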 The note with it: small-molecule microarray, higher = more signal, called active from +8 up or from −8 down.
Assay [3] in a line: probe aNOTCH3 binding on compound microarray – biochemical, small-molecule microarray, 635/667 nm fluorescence, primary screen (AID 1120).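 Note: probe is a biotin-tagged antibody raised against NOTCH3 rather than NOTCH3 protein; score merges spot fluorescence near 667 nm with spot signal to noise.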 Conditions: higher = more signal.
Assay [4] can be described thus: probe aNOTCH2 binding on compound microarray – biochemical, small-molecule microarray, 635/667 nm fluorescence, primary screen (AID 1121).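 Note: score merges feature fluorescence read at 667 nm with its signal to noise.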 The note with it: higher = more signal.
In assay [5] the target is Carbonic anhydrase 2 (Homo sapiens) (UniProt P00918). Description: compounds binding carbonic anhydrase 2 – biochemical, small-molecule microarray, Alexa647-labelled CAII, profiling panel (AID 1122). The note with it: CAII-A647 binding fluorescence, higher = more signal.
Assay [6] is described as follows: COS7 lysate on small-molecule microarray, probe aHis, 635 nm (AID 1123).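 Note: z-score combines 667nm fluorescence intensity with signal-to-noise per printed compound spot.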 Conditions: COS7 cell lysate, fluorescence, higher = more signal.
A short description of assay [7]: probe aLAP1 signal on lysate-treated microarray – cell lysate, small-molecule microarray, COS7 lysate, primary screen (AID 1124).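 Note: lysate comes from COS7 cells expressing LAP1 and is applied at 0.3 µg/mL; score merges spot fluorescence near 667 nm with signal-to-noise over triplicate slides.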 The note with it: probe aLAP1, fluorescence, higher = more signal.
Assay [8] concerns Sam68 (KHDRBS1). Briefly: compounds binding KHDRBS1 protein – biochemical, small-molecule microarray, 635 nm fluorescence, primary screen (AID 1125).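 Note: score merges 667 nm channel intensity with signal to noise over triplicate slides.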 The note with it: higher = more signal.
Assay [9] has as its system Chordin-like protein 2 (CHRDL2). Briefly: compounds binding chordin-like 2 – biochemical, small-molecule microarray, 635 nm fluorescence, primary screen (AID 1126).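 Note: printed compound slides probed with Chrdl2 protein at 4 µg/mL for 1 h at 4 C; score merges 667 nm emission intensity with signal to noise over three replicate slides.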 The note with it: fluorescence 635 nm, higher = more signal.
Assay [10] concerns the target Concanavalin-A (Canavalia ensiformis) (UniProt P02866). Briefly: compounds binding concanavalin A lectin – biochemical, small-molecule microarray, Alexa647 label, 635 nm, artefact control for SMM control protein annotation, primary screen (AID 1127).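 Note: z combines 667 nm emission intensity with signal-to-noise across three replicate slides.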 The note with it: ConA-A647 binding fluorescence, higher = more signal.
The nature of assay [11]: compounds binding Alexa647 anti-His antibody – biochemical, small-molecule microarray, 635 nm fluorescence, artefact control for SMM control protein annotation, primary screen (AID 1128).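 Note: score merges feature fluorescence with signal-to-noise for each printed compound spot.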 Conditions: higher = more signal.
The test system of assay [12] is Human papillomavirus type 1a E7 protein (residues 1-88). Briefly: HPV1a E7 small-molecule binders, primary screen, biochemical, small-molecule microarray, residues 1-88, 635 nm (AID 1129). Conditions: small-molecule microarray binding, fluorescence 635 nm; higher = more signal.
For assay [13], the target named is Focal adhesion kinase 1 (Homo sapiens) (UniProt Q05397). Description: PTK2 protein binding on printed compound slides – biochemical, small-molecule microarray, 635/667 nm fluorescence, BSA, DTT, primary screen (AID 1130).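 Note: composite of spot emission at 667 nm and signal to noise over triplicate slides.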 Conditions: 635 nm fluorescence, higher = more signal.
Chain of Focal adhesion kinase 1 (Homo sapiens) (Q05397 whole entry, looked up): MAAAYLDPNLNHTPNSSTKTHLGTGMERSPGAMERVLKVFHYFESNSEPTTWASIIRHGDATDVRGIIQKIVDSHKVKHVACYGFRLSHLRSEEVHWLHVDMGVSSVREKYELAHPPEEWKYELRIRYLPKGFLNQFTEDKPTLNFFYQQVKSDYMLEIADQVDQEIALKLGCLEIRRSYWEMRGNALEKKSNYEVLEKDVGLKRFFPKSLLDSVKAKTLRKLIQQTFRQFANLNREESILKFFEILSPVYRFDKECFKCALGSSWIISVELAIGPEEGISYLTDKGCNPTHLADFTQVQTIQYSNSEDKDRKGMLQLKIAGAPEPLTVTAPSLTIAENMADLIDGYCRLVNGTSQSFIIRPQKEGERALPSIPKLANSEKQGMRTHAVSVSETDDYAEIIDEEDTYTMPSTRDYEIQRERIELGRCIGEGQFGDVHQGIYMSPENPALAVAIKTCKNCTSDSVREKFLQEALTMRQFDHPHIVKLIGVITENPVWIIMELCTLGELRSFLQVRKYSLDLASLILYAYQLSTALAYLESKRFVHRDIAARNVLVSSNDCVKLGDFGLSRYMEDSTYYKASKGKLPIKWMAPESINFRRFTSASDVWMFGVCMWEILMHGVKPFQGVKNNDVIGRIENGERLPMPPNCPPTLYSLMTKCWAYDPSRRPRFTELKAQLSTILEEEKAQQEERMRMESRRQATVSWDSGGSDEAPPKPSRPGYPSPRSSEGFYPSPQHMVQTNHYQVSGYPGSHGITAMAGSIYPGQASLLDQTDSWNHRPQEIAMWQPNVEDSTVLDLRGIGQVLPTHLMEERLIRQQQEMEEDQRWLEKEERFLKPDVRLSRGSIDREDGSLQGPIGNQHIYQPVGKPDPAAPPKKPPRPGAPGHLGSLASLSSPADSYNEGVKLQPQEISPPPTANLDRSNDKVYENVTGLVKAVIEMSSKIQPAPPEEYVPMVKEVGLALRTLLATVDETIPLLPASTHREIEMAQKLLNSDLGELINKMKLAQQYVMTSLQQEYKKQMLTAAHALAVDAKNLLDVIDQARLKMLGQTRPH
The subject of assay [14] is Fibrinogen (Alexa647-labelled). Briefly: Alexa647-fibrinogen binding to printed small molecules – biochemical, small-molecule microarray, 635/667 nm fluorescence, artefact control for SMM control-protein annotation, profiling panel (AID 1131).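 Note: z-score merges 667 nm fluorescence with per-spot signal-to-noise over triplicate slides.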 Conditions: fibrinogen-A647 binding fluorescence, higher = more signal.
In assay [15] the target is Follistatin (Homo sapiens) (UniProt P19883). Briefly: FST protein binding to printed compounds – biochemical, small-molecule microarray, 635/667 nm fluorescence, primary screen (AID 1132). The note with it: 635 nm fluorescence, higher = more signal.
Chain of Follistatin (Homo sapiens) (P19883 whole entry, looked up): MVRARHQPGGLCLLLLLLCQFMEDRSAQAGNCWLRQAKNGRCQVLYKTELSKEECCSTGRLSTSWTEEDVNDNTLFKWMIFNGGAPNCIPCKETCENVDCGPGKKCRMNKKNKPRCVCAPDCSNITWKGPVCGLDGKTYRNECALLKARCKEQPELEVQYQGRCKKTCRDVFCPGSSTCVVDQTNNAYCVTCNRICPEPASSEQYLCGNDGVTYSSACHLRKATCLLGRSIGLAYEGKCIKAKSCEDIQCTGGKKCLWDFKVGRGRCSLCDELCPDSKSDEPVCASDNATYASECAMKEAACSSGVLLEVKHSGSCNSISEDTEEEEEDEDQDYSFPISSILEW
The target in assay [16] is Fibroblast growth factor 2 (Homo sapiens) (UniProt P09038). Briefly: basic fibroblast growth factor binding to printed compounds – biochemical, small-molecule microarray, 635/667 nm fluorescence, primary screen (AID 1133). Conditions: FGF2, fluorescence 635/667, higher = more signal.
Chain of Fibroblast growth factor 2 (Homo sapiens) (P09038 whole entry, looked up): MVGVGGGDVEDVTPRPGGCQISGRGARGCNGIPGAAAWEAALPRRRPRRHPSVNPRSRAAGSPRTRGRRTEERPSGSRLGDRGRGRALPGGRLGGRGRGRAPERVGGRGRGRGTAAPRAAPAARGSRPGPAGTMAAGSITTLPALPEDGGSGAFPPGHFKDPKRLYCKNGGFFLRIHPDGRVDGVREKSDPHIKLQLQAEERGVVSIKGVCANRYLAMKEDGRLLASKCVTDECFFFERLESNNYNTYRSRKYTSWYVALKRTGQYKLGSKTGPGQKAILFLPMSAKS
Assay [17] is described as follows: JC-1 mitochondrial potential readout, lung cancer cells – cell-based, A549, JC-1 fluorescence, basal, 24 h, 100 nL, profiling panel (AID 1138).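 Note: A549 lung adenocarcinoma cells under basal conditions with no added stimulus; test concentration not given here.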 Conditions: higher = more signal.
Assay [18] concerns Lefty1. Description: Lefty1 protein binding to printed compounds – biochemical, small-molecule microarray, 635/667 nm fluorescence, primary screen (AID 1139). Conditions: fluorescence 635/667, higher = more signal.
The subject of assay [19] is wheat germ agglutinin (Triticum aestivum), Alexa647-labelled. Briefly: Alexa647-WGA lectin binding to printed small molecules – biochemical, small-molecule microarray, 635/667 nm fluorescence, artefact control for SMM control-protein annotation, profiling panel (AID 1140).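 Note: score merges 667 nm feature emission with signal to noise over triplicate slides.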 Conditions: WGA-A647 binding, 635 nm fluorescence, higher = more signal.
Assay [20] concerns the target Luciferin 4-monooxygenase (Photinus pyralis) (UniProt P08659). Briefly: inhibition of purified Photinus pyralis luciferase – biochemical, luminescence, purified enzyme, 2006 set, primary screen (AID 1141).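 Note: cell-free assay with purified firefly luciferase at 100 ng per well in PBS; test concentration not given here.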 Conditions: purified firefly luciferase, SteadyGlo luminescence, 30 min; higher = more signal, called active from +8 up or from −8 down.

The structures appear in SMILES notation. Active and inactive are the calls of the source.

Chain of Albumin (Bos taurus) (P02769 whole entry, looked up): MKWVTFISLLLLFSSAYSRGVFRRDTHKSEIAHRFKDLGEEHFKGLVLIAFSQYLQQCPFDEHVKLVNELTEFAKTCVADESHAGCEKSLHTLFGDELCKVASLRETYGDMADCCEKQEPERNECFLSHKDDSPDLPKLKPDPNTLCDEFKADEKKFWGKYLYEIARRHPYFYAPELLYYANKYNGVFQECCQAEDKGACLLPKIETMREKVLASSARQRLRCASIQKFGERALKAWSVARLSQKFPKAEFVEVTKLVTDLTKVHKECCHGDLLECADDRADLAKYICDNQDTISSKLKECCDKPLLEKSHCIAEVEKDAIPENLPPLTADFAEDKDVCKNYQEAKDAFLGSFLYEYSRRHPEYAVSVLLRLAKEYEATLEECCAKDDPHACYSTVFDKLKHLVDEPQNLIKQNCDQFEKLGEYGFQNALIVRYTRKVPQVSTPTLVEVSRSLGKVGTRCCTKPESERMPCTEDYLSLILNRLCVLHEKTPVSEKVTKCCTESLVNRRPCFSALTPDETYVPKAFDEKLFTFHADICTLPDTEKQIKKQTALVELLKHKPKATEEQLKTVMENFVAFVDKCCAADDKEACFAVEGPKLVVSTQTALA
Chain of Concanavalin-A (Canavalia ensiformis) (P02866 whole entry, looked up): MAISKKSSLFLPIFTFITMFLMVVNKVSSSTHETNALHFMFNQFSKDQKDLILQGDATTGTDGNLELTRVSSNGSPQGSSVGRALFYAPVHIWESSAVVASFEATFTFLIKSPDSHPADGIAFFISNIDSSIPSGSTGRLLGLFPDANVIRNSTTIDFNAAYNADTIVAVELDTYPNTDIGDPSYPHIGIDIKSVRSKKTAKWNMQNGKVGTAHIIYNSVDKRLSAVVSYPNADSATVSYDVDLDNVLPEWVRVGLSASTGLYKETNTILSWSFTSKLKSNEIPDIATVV
Chain of Luciferin 4-monooxygenase (Photinus pyralis) (P08659 whole entry, looked up): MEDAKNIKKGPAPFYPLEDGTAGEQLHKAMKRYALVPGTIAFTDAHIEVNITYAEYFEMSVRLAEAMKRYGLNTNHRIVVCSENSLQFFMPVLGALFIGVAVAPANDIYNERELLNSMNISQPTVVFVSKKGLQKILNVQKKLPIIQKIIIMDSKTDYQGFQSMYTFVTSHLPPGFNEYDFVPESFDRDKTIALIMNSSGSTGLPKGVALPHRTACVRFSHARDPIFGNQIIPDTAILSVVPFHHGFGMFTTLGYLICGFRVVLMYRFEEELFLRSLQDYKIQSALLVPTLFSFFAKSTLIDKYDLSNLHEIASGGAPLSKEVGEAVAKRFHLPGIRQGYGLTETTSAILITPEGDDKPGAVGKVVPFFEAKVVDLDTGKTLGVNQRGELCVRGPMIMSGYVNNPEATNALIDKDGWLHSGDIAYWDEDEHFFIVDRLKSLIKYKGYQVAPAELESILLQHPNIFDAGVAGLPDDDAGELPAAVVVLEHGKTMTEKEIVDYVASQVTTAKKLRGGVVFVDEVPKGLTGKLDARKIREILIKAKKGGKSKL

For `CCCCCCc1nc(CCCc2cc3c(c(CCCCCC)n2)[Si](C(C)C)(C(C)C)O[C@H]3c2ccccc2)cc2c1[Si](C(C)C)(C(C)C)O[C@H]2c1ccccc1`, the composite z-score is -0.27 in assay [1]; -0.0284 in assay [3]; -0.14 in assay [4]; -0.156 in assay [5]; -0.0088 in [6]; -0.0919 in [7]. The composite z-score is -0.14 in [8]; -0.0538 in [9]; 0.314 in assay [10]; -0.246 in [11]; -0.526 in [12]; -0.43 in [13]. Moreover, the composite z-score was -1.19 in assay [14]; 0.385 in [15]; -0.0811 in [16]; 0.778 in assay [18]; -0.0778 in assay [19]. Further, the composite Z-score in assay [2] was 0.248 (inactive). In addition, the z-score in [17] is 0.669; in assay [20], 0.733 (inactive).
In the case of `COC(=O)[C@@H]1CC[C@H](C)[C@@H](c2ccc(C)cc2)N1C(=O)c1ccc(C=NOC[C@@H](O)COCc2ccco2)cc1`, the composite z-score in [1] was -0.188; in assay [3], -0.0077; in [4], -0.195; in assay [5], -0.746; in assay [6], -1.31; in assay [7], 0.171. The composite z-score in [8] was -1.9; in assay [9], -0.177; in assay [10], -3.62; in assay [11] it was 0.373; in assay [12], -1.79; in assay [13], -0.574. The composite z-score was -1.68 in assay [14]; -0.526 in assay [15]; -1.18 in assay [16]; -1.09 in [18]; -0.893 in assay [19]. In addition, the composite Z-score in assay [2] was -0.93 (inactive). Besides, the values for the z-score in assay [17] and in assay [20] were -0.245 and 0.193 (inactive), respectively.
As to `CO[C@H]1O[C@H](CO)[C@@H](OC(=O)Nc2ccc(C#N)cc2)[C@H](OC(=O)c2cc3ccccc3[nH]2)[C@H]1OC(=O)c1cc2ccccc2[nH]1`, the composite z-score in [1] was 0.904; in [3], 0.078; in assay [4] it was -0.0211; in assay [5], 0.627; in assay [6], 2.41; in [7], 1.5. In addition, the composite z-score in [8] is 1.31; in [9] it was 0.451; in assay [10] it was 1.13; in assay [11] it was 2.87; in [12], 1.18; in [13], 0.831. In addition, the composite z-score came out at 0.787 in assay [14]; 0.491 in assay [15]; 1.33 in [16]; 0.421 in [18]; 0.955 in assay [19]. The composite Z-score in [2] was 1.79 (inactive). The z-score in assay [17] was 0.71; in assay [20] it was -2.01 (inactive).
With `CCOC(=O)[C@H](Cc1ccccc1)NC(=O)CCC1CC(OC(=O)NCc2ccc3c(c2)OCO3)CC2(CCCC(COC(=O)NCC(c3ccccc3)c3ccccc3)O2)O1` (stereo not given in full), the composite z-score in [1] is 0.48; in [3] it was 0.17; in [4], -0.11; in assay [5], 0.28; in assay [6], 0.86; in [7], 0.0713. Besides, the composite z-score in assay [8] amounted to 1.32; in [9], 0.226; in assay [10], 0.329; in assay [11], 0.98; in assay [12] it was 1.2; in assay [13], 0.231. The composite z-score was 0.0058 in [14]; 0.83 in [15]; 0.555 in assay [16]; 0.579 in assay [18]; 0.477 in [19]. Moreover, in [2], the composite Z-score was -0.718 (inactive). The z-score is 0.803 in assay [17] and 0.635 (inactive) in [20].
Regarding `CC(C)CON=C1[C@H]2CCn3c(=O)n(-c4ccccc4)c(=O)n3[C@H]2[C@H](O)[C@@H]2O[C@H]12`, the composite z-score was 0.348 in assay [1]; -0.0193 in assay [3]; 0.0145 in [4]; -0.0152 in assay [5]; -0.497 in assay [6]; -0.544 in [7]. The composite z-score in assay [8] was -0.589; in [9], 0.762; in assay [10], 0.0834; in assay [11], 0.0684; in assay [12] it was 0.118; in assay [13] it was 0.164. The composite z-score amounted to 0.571 in assay [14]; 0.504 in assay [15]; 1.03 in assay [16]; 0.475 in assay [18]; 0.201 in assay [19]. Besides, the composite Z-score in assay [2] is 0.131 (inactive). In addition, the z-score in assay [17] is -0.0655; in assay [20], -0.408 (inactive).

Source of the values: PubChem BioAssay.
